The full list was thinned out, with hits kept by preference.
HEK293 tox: cytotoxic in the GLP-1 receptor inverse agonist counter-screen; HEK293 cAMP-luciferase reporter cells, luminescence, 24 h; Potency, µM (top dose mostly 38.3 µM), without a hit: top-dose activity change, negative = inhibition, most hits filed as inhibitors; actives 0.13% (n = 410,000);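 further: loss of luciferase light is scored as toxicity; potency means the concentration at half of the fitted maximal effect; on the % scale 0 is the no-effect control and ±100 the full control effect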
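Compound-treated cells are incubated 24 hr at 37 deg C under 5% CO2 after a 12 hour attachment period, then luciferase detection reagent is added and luminescence is measured following 12 min at room temperature; lowered signal indicates toxicity.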
PTHR1 ag: agonists of human PTHR1 parathyroid hormone receptor; Potency, µM (highest dose often 115 µM), for the others: top-dose activation, most hits filed as activators; actives 0.075% (n = 410,000); HEK293 GP2 PTHR1 cells, GloSensor cAMP luminescence, 1 h; Q03431; further: potency means the concentration at half of the fitted maximal effect; nearly all actives have a fitted effect of over 55% in size
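HEK-293-derived GP2 cells expressing PTHR1 and a GloSensor cAMP reporter, 3,000/well, plated overnight, given luciferin plus IBMX (each 0.5 mM as added) for 1 h at 37 °C, then compound for 1 h at 37 °C. Luminescence was read after 15 min at room temperature.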
NPSR antagonist: neuropeptide S receptor (human) antagonism, cAMP; Q6W5P4; CHO-NPSR cells, cAMP TR-FRET, antagonist mode; Potency, µM (series often up to 38.3 µM), for the others: at the top dose activity change, negative = inhibition, hits mostly inhibitors; actives 1% (n = 220,000); AID 1461; further: potency means the concentration at half of the fitted maximal effect; on the % scale 0 is the no-effect control and ±100 the full control effect; nearly all actives have a fitted effect of over 50% in size
Target sequence (Q6W5P4 whole entry, looked up): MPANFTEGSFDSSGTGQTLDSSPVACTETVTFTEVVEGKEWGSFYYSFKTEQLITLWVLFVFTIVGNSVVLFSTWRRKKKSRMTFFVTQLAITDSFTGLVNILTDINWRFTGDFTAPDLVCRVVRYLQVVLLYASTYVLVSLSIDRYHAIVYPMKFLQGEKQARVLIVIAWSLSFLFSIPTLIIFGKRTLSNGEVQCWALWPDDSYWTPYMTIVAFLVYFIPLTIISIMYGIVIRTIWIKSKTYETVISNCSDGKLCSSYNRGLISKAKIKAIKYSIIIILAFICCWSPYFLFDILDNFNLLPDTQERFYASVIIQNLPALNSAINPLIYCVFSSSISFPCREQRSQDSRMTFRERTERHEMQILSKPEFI
TSHR antag: blocks TSH signaling through the human TSH receptor | P16473 | TSHR-expressing cells, TSH-stimulated cAMP HTRF, 2 h; hits give low values | activity change, negative = inhibition, % at 11.5 µM | actives 0.2% (n = 330,000) | AID 504810;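 active means activity change below a set negative limit, meaning inhibition stronger than a set level, cut at about -70% in these data; inconclusive means activity change between two set negative limits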; further: on the % scale 0 is the no-effect control and ±100 the full control effect
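Competitive HTRF cAMP read-out (cryptate anti-cAMP antibody, cAMP-d2; 30 min, room temperature) in freshly harvested TSHR cells. Compounds added before TSH at EC80 (4nM final), followed by 2 hours' incubation at 37 deg C.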
RXFP1 ag: RXFP1 (human) receptor agonism; Q9HBX9; HEK293T-RXFP1 cAMP TR-FRET, 30 min; response scale: percent of porcine relaxin response, buffer zero; Potency, µM (doses to about 57.5 µM), for the others: top-dose activation, hits mostly activators; actives 0.3% (n = 370,000); further: potency means the concentration at half of the fitted maximal effect; on the % scale 0 is the no-effect control and ±100 the full control effect; nearly all actives have a fitted effect of over 60% in size
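HEK293T cells stably expressing RXFP1 were pretreated with the PDE4 inhibitor Ro 20174, exposed to compounds for 30 min at 37C, lysed, and cAMP was read by TR-FRET. Data normalized to buffer (basal) and 29 nM porcine relaxin (100%).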
RXFP1 antagonist: RXFP1 (human) relaxin receptor antagonism; Q9HBX9; HEK293-RXFP1, relaxin-stimulated cAMP HTRF, 30 min; hits give low values; activity change, negative = inhibition, % at 57.5 µM; actives 0.59% (n = 350,000);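 active means activity change of -60% or lower, but not beyond a set lower limit; inconclusive means change between -60% and -40%, or beyond the set limit; inactive means change above -40%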; further: on the % scale 0 is the no-effect control and ±100 the full control effect
An asterisk follows results filed as active; i = inactive; ? = inconclusive; / = no result given; [ ] = dose if it differs, or a comment. Unless noted, the call rests on the fitted dose curve; in most records, active means well fitted curve in the direction sought with a large enough effect; inconclusive means small, poorly fitted or top-dose-only effect, or another doubt; inactive means no such curve, though single readings can be large; an effect the other way counts as inactive or inconclusive.

SMILES	HEK293 tox	PTHR1 ag	NPSR antagonist	TSHR antag	RXFP1 ag	RXFP1 antagonist
O=[N+]([O-])c1ccc(Sc2cccc3cccnc23)c([N+](=O)[O-])c1	3.2µM*	i	3.2µM*	1	-1%	/
COc1ccc(C(=O)Nc2nc3cc4c(cc3s2)OCCO4)c(OC)c1	5%	-28%	2%	-18	26%	-1
Cc1ccc(S(=O)(=O)N2CCC(C(=O)NC3CCCC3)CC2)cc1Cl	5%	-15%	/	10	0%	7
O=S(=O)(c1ccc(F)cc1)N(CC(O)Cn1c2ccccc2c2ccccc21)c1ccccc1 (stereo not drawn)	-20%	i	/	/	0%	/
CCN(CC)c1ccc(N=Cc2ccc([N+](=O)[O-])o2)cc1	7%	-16%	-50%	-14	-5%	-67*
COc1ccc(/C=C2\N=C(c3ccccc3)N(c3ccc(C(=O)O)cc3)C2=O)cc1OC	5%	-24%	13µM*	-14	0%	10
CCN1C(=O)[C@H]2[C@H]3CN=C(SCc4ccc(C(=O)OC)cc4)N3[C@@](C)(C(=O)OC)[C@H]2C1=O	-3%	-4%	/	1	/	/
Cc1cc(C)n2nc(C(=O)Nc3ccc4c(c3)OCO4)nc2n1	16%	-8%	7%[46.1 µM]	11	19%	-7
CCCN(C(=O)c1cc2c(s1)-c1c(C)cccc1OC2)c1ccc(OCC)cc1	4%	10%	/	/	0%	-15
COc1ccccc1NCCC(=O)O	3%	i	10%	-4	-2%	5
COC(CNC(=O)c1ccc(Cn2c(=S)[nH]c3cc4c(cc3c2=O)OCO4)cc1)OC	-6%	i	-21%[46.1 µM]	-49	4%	-98*
Cc1cc(NC(=O)CSc2nc3cc(Cl)ccc3o2)no1	?	i	/	-3	9%	-2
C/C(=N\NC(=O)c1cc(C)nc2ccccc12)c1ccccn1	3.2µM*	-96%	/	-15	-2%	-4
O=C1/C(=C/c2ccc(O)cc2)SC(=S)N1CC1CCCO1 (stereo not drawn)	-25%	-12%	9%[7.67 µM]	-22	-1%	-73*
CCc1ccc(NC(=O)C2CCN(C(=O)N3CC(CC)Oc4ccccc43)CC2)cc1 (stereo not drawn)	-6%	-46%	/	/	0%	-15
Cc1ccc2onc(CC(=O)Nc3cc(F)ccc3F)c2c1	-2%	-53%	/	/	3%	3
Cc1ccc(-n2nc(CO)c(C(=O)NCCCCc3ccccc3)n2)cc1	-12%	i	/	/	-1%	-4
COc1ccc(C2c3cc(OC)c(OC)cc3CC(=O)N2c2cccc(C#N)c2)cc1 (stereo not drawn)	?	i	/	/	0%	-13
CCN1/C(=C/c2ccc3ccccc3[n+]2CC)C=Cc2ccccc21	4.5µM*	-24%[57.5 µM]	7.9µM*	?	-4%	?
COC(=O)c1c(NC(=O)Nc2ccc(Cl)cc2)sc(C)c1C	-8%	i	10µM*	-10	16%	-6
CCCCNc1ccc(C(=O)OCCN(CC)CC)cc1	/	/	/	/	/	-6
O=C(N/N=C/c1ccc([N+](=O)[O-])o1)c1cc2ccccc2o1	19%	-7%	-30%	4	3%	-9
COc1ccc(-c2cccc(C3CC=CC4C3C(=O)N(Cc3ccccc3)C4c3ccc4ccccc4c3)c2)cc1 (stereo not drawn)	4%	-14%	-29%	-4	0%	/
CCOC(=O)c1noc2ncn(CC(=O)O)c(=O)c12	-3%	i	/	/	1%	-7
OC1(c2ccc(Cl)c(Cl)c2)C[n+]2ccccc2N1Cc1ccccc1 (stereo not drawn)	?	-11%	?	3	0%	-69*
COc1ccc(-c2cc(-c3ccc(OC)cc3)c(C#N)c(SC)n2)cc1	5%	i	13µM*	-6	?	-6
Cc1ccc(C(CC(=O)NCC2(c3ccccc3)CCCC2)c2ccccc2)c(O)c1 (stereo not drawn)	?	-1%	/	/	2%	-65*
N#CC(C#N)=C(N)CSc1cccc[n+]1[O-]	4.5µM*	i	2%	6	0%	-16
